From PubChem BioAssay AID1985 (Southern Research Specialized Biocontainment Screening …, 2009)
In all, about 2,300 compounds went through this assay and about 1,000 (43%) were called active. No rule for the calls is given here. So high a share suggests a set chosen from earlier hits. The list shows a part of the results. Results with a measured potency or affinity are listed apart.

assay: PhoP regulon inhibitor project modified counter assay, GFP fluorescence readout, dose response (AID 1985); settings: S. Typhi, 4 h; series mostly up to 150 µM

| SMILES | outcome |
| --- | --- |
| COc1cc2c3cc1Oc1cc(ccc1O)C[C@@H]1c4c(cc(OC)c(O)c4Oc4ccc(cc4)C[C@H]3N(C)CC2)CCN1C | inactive |
| Cc1ccc(C(C[N+](=O)[O-])n2nc(C)cc2C)cc1 (stereo not given) | inactive |
| CCN1C(=O)NC(c2ccccc2)C1=O (stereo not given) | inactive |
| CCN(CC)CCCCCCCCOC(=O)c1cc(OC)c(OC)c(OC)c1 | inactive |
| COc1cc(C(c2nnnn2C2CCCC2)N2CCN(C)CC2)cc(OC)c1OC (stereo not given) | inactive |
| O=S1(=O)CC=C(CSc2nc3ccccc3[nH]2)C1 | inactive |
| Cc1ccc(-n2[nH]c(C)c(C=NCc3ccncc3)c2=O)cc1 | inactive |
| Cc1ccnc(NS(=O)(=O)c2ccc(N=CC3=C(O)CC(C)(C)CC3=O)cc2)n1 | inactive |
| CCC(Oc1ccccc1)C(=O)Nc1nnc(S(=O)(=O)N2CCCCC2)s1 (stereo not given) | inactive |
| CCOc1ccc(C2CC(=O)NC(SCC(=O)OC)=C2C#N)cc1 (stereo not given) | inactive |
| COc1ccc(-c2cc(C(=O)Nc3ccc(S(=O)(=O)Nc4onc(C)c4C)cc3)c3ccccc3n2)cc1OC | inactive |
| CCC(CC)C(=O)NCCc1cc2ccc(C)cc2[nH]c1=O | inactive |
| O=Cc1ccc(N2CCCCCC2)cc1 | inactive |
| CCOC(=O)C1=C(C)NC(SCC(N)=O)=C(C#N)C1c1ccncc1 (stereo not given) | inactive |
| COc1ccccc1C(=O)N1CC2(C)CC1CC(C)(C)C2 (stereo not given) | inactive |
| COc1ccc(Cl)cc1-c1n[nH]c(=S)o1 | inactive |
| COc1ccc(-c2nnn(-c3ccc(Cl)cc3Cl)c2N)cc1 | inactive |
| Clc1ccc(/C=C/c2ncc[nH]2)c(Cl)c1 | inactive |
| Clc1ccc2nc(N3CCCCC3)[nH]c2c1 | inactive |
| CN(C)C(CNc1ccc([N+](=O)[O-])cc1C#N)c1ccccc1 (stereo not given) | inactive |
| COc1ccc(C(=O)C2CCN(CC(=O)Nc3cc(C)cc(C)c3)CC2)cc1 | inactive |
| CCN1CCN(Cc2ccc(NC(=O)c3ccc(C)c(NC(=O)C(=O)c4c[nH]c5ccccc45)c3)cc2C(F)(F)F)CC1 | inactive |
| O=C(CSC1=NCCS1)Nc1nc2c(s1)CCCC2 | inactive |
| Cc1ccc(CNC(=O)CCC(=O)Nc2nnc(C)s2)cc1 | inactive |
| COc1ccc(CC(=O)Nc2ncc([N+](=O)[O-])s2)cc1OC | inactive |

| SMILES | outcome |
| --- | --- |
| O=C(c1cc2c(s1)-c1ccccc1S(=O)(=O)C2)N1CCN(Cc2ccccc2)CC1 | inactive |
| COCc1ccc(C(=O)Nc2ccc(C(=O)O)cc2)o1 | inactive |
| COc1cccc(OC)c1C(=O)Nc1ccc(N2CCN(S(C)(=O)=O)CC2)cc1 | inactive |
| COC(=O)C1=C(C)N(C2CCCC2)C(=O)C1(NC(C)=O)C(F)(F)F (stereo not given) | inactive |
| NC(=O)c1cc(C(=O)c2cccc(Cl)c2Cl)c[nH]1 | inactive |
| Cc1cnc(C(=O)Nc2nnc(C)s2)cn1 | inactive |
| O=C1C=C(Nc2ccccc2O)c2ccccc2C1=O | inactive |
| CCCCCCOc1ccc(N2C(=O)CC(SC(=NCC)NCC)C2=O)cc1 (stereo not given) | inactive |
| CCCCOc1ccc(CN2CCC(O)CC2)cc1 | inactive |
| CN(C)CCCN1c2ccccc2Sc2ccc(C(F)(F)F)cc21 | inactive |
| O=C1NC(=S)S/C1=C1\Sc2ccccc2N1CCCS(=O)(=O)O | inactive |
| Cc1nc(-c2ccc(C(=O)N3CCOCC3)cc2)cs1 | inactive |
| Cn1ncc(N=Cc2ccccc2O)c1C(=O)N1CCOCC1 | inactive |
| Cc1ccc(C)c(OCc2ccc(C(=O)NN)o2)c1 | inactive |
| Cc1ccc(C)c(NC(=O)c2ccccc2O)c1 | inactive |
| O=C(Cc1ccc(F)cc1)NC1CCCC1 | inactive |
| O=C(NC1CCCCC1)c1ccc(S(=O)(=O)NCc2cccnc2)cc1 | inactive |
| C[C@]1(OC(=O)/C=C/c2ccccc2)C[C@@H](O)[C@]2(O)C=CO[C@@H](O[C@@H]3O[C@H](CO)[C@@H](O)[C@H](O)[C@H]3O)[C@@H]21 | inactive |
| C1=Nc2ccccc2CN1c1ccccc1 | inactive |
| COc1ccc(C(C(=O)Nc2ccc(C(C)C)cc2)N(Cc2ccco2)C(=O)CC2NC(=O)NC2=O)cc1 (stereo not given) | inactive |
| Cc1ncc([N+](=O)[O-])n1CC(=O)NC1CCCC1 | inactive |
| CC(=O)NS(=O)(=O)c1ccc(Nc2ccc([N+](=O)[O-])c3nonc23)cc1 | inactive |
| CC1=C([N+](=O)[O-])C(c2ccccc2)C2=C(N1)c1ccccc1C2=O (stereo not given) | inactive |
| O=C1CC(=O)CC(c2ccco2)C1 | inactive |
| COc1ccccc1C(=O)Nc1nnc(-c2ccc(F)cc2)o1 | inactive |

| SMILES | outcome |
| --- | --- |
| N#CC1=C2N=C(N)c3ccccc3N2C2=C(C(=O)CCC2)C1c1cccc(Cl)c1 (stereo not given) | inactive |
| O=C1c2ccccc2NC(c2cccc([N+](=O)[O-])c2)N1CCc1ccccc1 (stereo not given) | inactive |
| CCS(=O)(=O)N1CCN(C(=O)c2ccco2)CC1 | inactive |
| COc1cc(S(=O)(=O)N2CCN(C(=O)c3ccco3)CC2)c(OC)cc1C | inactive |
| COc1ccccc1NC(=O)Cn1nc(-c2ccncc2)nc1SCC(=O)NC1CCCC1 | inactive |
| O=C(CCNS(=O)(=O)c1cccc2nonc12)N1CCN(c2cccc(Cl)c2)CC1 | inactive |
| C=CCN(c1ccccc1)S(=O)(=O)c1cccc2cccnc12 | inactive |
| CC1CC(C)CN(S(=O)(=O)c2cccc3cccnc23)C1 (stereo not given) | inactive |
| CCN(CC)C(=O)C(=O)c1cn(CC(=O)N2CCc3ccccc3C2)c2ccccc12 | inactive |
| CC(=O)Oc1ccc(C(=O)Nc2ccc3c(c2)C(=O)N(CCC(=O)O)C3=O)cc1 | inactive |
| Brc1ccc2c(c1)CN1CCCC1=N2 | inactive |
| Cc1n[nH]c(=O)nc1NCCc1ccccc1 | inactive |
| c1ccc(CNc2nc(-c3ccccn3)nc3ccccc23)cc1 | inactive |
| CCOC(=O)COc1cccc2c(=O)n(CC(=O)N3CCCCC3)ccc12 | inactive |
| CC(=O)CC1OC(=O)C(Br)=C1NCc1ccccc1 (stereo not given) | inactive |
| COC(=O)CNc1n[nH]c(=S)[nH]c1=O | inactive |
| COc1ccc(C(=O)C[n+]2cc(Br)cc3ccccc32)cc1[N+](=O)[O-] | inactive |
| O=C(C[n+]1cc(Br)cc2ccccc21)c1ccc(F)cc1 | inactive |
| CCOCCCNC(=O)CN1CCN(Cc2ccccc2C)C1=O | inactive |
| COC(=O)c1c(-c2cccc(C)c2)csc1N | inactive |
| COC(=O)c1cc2ccsc2n1CC(=O)N(C)c1ccccc1 | inactive |
| CC(C)(C)CC(=O)Nc1nnc(SCC(=O)N2CCCCC2)s1 | inactive |
| Cc1nc(C)c(-c2ccc(SCc3ccccc3C)nn2)s1 | inactive |
| COc1ccc(-c2nnc(SC(C)C(=O)Nc3nccs3)n2Cc2ccccc2)cc1OC (stereo not given) | inactive |
| CC1=C(C#N)CCC(=O)N1Cc1c(C)cc(C)cc1C | inactive |

| SMILES | outcome |
| --- | --- |
| COc1ccc(Cl)cc1NC(=O)c1cc(-c2ccccc2)on1 | inactive |
| CC(Oc1ccc(Br)cc1)c1nc2c3ccccc3nc(=S)n2[nH]1 (stereo not given) | inactive |
| COc1ccc(NC(=O)Cn2cnc3c(cnn3C(C)(C)C)c2=O)cc1OC | inactive |
| COc1ccc(-n2nnc3c(SCC(=O)N4CCCc5ccccc54)ncnc32)cc1 | inactive |
| Cc1ccn2cc(C(=O)Nc3nnc(C)s3)nc2c1 | inactive |
| Cc1cc(C(=O)OCC(=O)Nc2cccc(S(=O)(=O)N3CCOCC3)c2)c(C)o1 | inactive |
| C#CCOCCOCCOCCNc1nc(N2CCN(C(=O)[C@H](CCCCN)n3cc([C@@H](N)CO)nn3)CC2)nc(N2CCN(C(=O)[C@H](Cc3cc4ccccc4[nH]3)n3cc([C@@H](N)Cc4ccc(O)cc4)nn3)CC2)n1 | inactive |
| C#CCOCCOCCOCCNc1nc(N2CCN(C(=O)C(Cc3cc4ccccc4[nH]3)n3cc(C(N)C(C)CC)nn3)CC2)nc(N2CCN(C(=O)C(Cc3cc4ccccc4[nH]3)n3cc(C(N)C(C)CC)nn3)CC2)n1 (stereo not given) | inactive |
| Nc1ccc(C(O)(C(F)(F)F)C(F)(F)F)cc1 | inactive |
| C#CCOCCOCCOCCNc1nc(N2CCN(C(=O)[C@H](Cc3ccc(O)cc3)n3cc([C@@H](N)C(C)CC)nn3)CC2)nc(N2CCN(C(=O)[C@H](Cc3cc4ccccc4[nH]3)n3cc([C@@H](N)Cc4ccc(O)cc4)nn3)CC2)n1 (stereo not given in full) | inactive |
| C#CCOCCOCCOCCNc1nc(N2CCN(C(=O)C(Cc3ccc(O)cc3)n3cc(C(N)CC(C)C)nn3)CC2)nc(N2CCN(C(=O)C(Cc3cc4ccccc4[nH]3)n3cc(C(N)Cc4ccc(O)cc4)nn3)CC2)n1 (stereo not given) | inactive |
| C#CCOCCOCCOCCNc1nc(N2CCN(C(=O)[C@H]([C@@H](C)CC)n3cc([C@@H](N)CO)nn3)CC2)nc(N2CCN(C(=O)[C@H](Cc3cc4ccccc4[nH]3)n3cc([C@@H](N)Cc4ccc(O)cc4)nn3)CC2)n1 | inactive |
| O=C(O)c1[nH]c2ccc(Br)cc2c1CCN1C(=O)c2cccc([N+](=O)[O-])c2C1=O | inactive |
| Cc1ccc(CCNC(=O)c2cc(S(=O)(=O)N3CCCCC3)c[nH]2)cc1 | inactive |
| CCOc1ccccc1NC(=O)CSc1nc(N)c(C#N)cc1C#N | inactive |
| Cn1cnnc1SCC(=O)Nc1ccc2nc(SCc3ccccc3)sc2c1 | inactive |
| CCOC(=O)c1ccc(NC(=O)CSc2nc(N3CCOCC3)nc(N3CCOCC3)n2)cc1 | inactive |
| CN1CCN(c2ccc(NC(=O)CSc3ccccc3)cc2F)CC1 | inactive |
| O=C(Nc1ccc2c(c1)OCCO2)C1CCCN1C(=O)Nc1ccc(F)cc1 (stereo not given) | inactive |
| C/C=C/c1ccc(OCc2cc(=O)n3cc(C)ccc3n2)c(OC)c1 | inactive |
| CCN(CCCNC(=O)c1cn(CC)c2ccc(S(=O)(=O)N(C)C)cc2c1=O)c1cccc(C)c1 | inactive |
| Cc1ccc(CCN2C(=O)CCC2(C)C(=O)NC2CCCC2)cc1 (stereo not given) | inactive |
| O=C(NCc1ccccc1)N[C@@H](Cc1c[nH]c2ccccc12)C(=O)O | inactive |
| Cc1c(-n2cc(C(=O)c3ccccc3O)cc(C#N)c2=O)c(=O)n(-c2ccccc2)n1C | inactive |
| Cc1c(NC(=O)OCc2ccccc2)c(=O)n(-c2ccccc2)n1C | inactive |
